Shown are actives, neighbours in structure and some others; about 3.7% of the full set was active somewhere.
PI5P4K alpha inh: qHTS for Inhibitors of phosphatidylinositol 5-phosphate 4-kinase (PI5P4K). Phosphatidylinositol 5-phosphate 4-kinase type-2 alpha (Homo sapiens), P48426. PI5P4Kalpha enzyme, ADP-Glo luminescence, 60 min; stronger effect = lower value. max response, %. actives 1.2% (n = 330,000). AID 652105, 2013; active means max response of -50% or lower; inconclusive means between -30% and -50%; inactive means -30% or higher; further: value at the top dose of about 77 µM; on the % scale 0 is the no-effect control and ±100 the full control effect
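Single end-point luminescence (ADP-Glo) quantified ADP from PI5P4Kalpha turnover; ATP 5 microM final, 1 h at RT, 0.1% CHAPS and 0.28 mM EGTA in HEPES pH 7.4.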
PLK1 PBD inh: qHTS for Inhibitors of PLK1-PDB (polo-like kinase 1 - polo-box domain): Primary Screen. Serine/threonine-protein kinase PLK1 (Homo sapiens), P53350. Plk1 PBD binding of FITC phosphopeptide, fluorescence polarization. Potency, µM, inactives show max response, negative = inhibition, usual class: inhibitors. actives 2.8% (n = 360,000); further: potency means the concentration at half of the fitted maximal effect; series mostly up to about 57 µM; on the % scale 0 is the no-effect control and ±100 the full control effect; nearly all actives have a fitted effect of over 65% in size
TCR act: Activators of T cell receptors: qHTS campaign | 330,000 tested, under 10 active | Potency, µM (highest dose often 9.22 µM), without a hit: top-dose activation of IL-2 secretion, hits mostly activators | primary human leukocytes, anti-CD3, IL-2 HTRF, 48 h; further: % of control where 0% means no effect
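Activity was scored as IL-2 release from primary human leukocytes given only a TCR signal (a-CD3 beads) plus compound for 48 hr. Detection used a two-antibody HTRF format read at 665nm.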
WRN inhibitor: qHTS for Inhibitors of WRN Helicase; Bifunctional 3'-5' exonuclease/ATP-dependent helicase WRN (Homo sapiens), Q14191; WRN helicase unwinding, fluorescent forked duplex, kinetic; Potency, µM (highest dose often 114 µM), inactives show at the top dose activity change, negative = inhibition, usual class: inhibitors; actives 0.46% (n = 360,000); AID 651768, 2012; further: potency means the concentration at half of the fitted maximal effect; on the % scale 0 is the no-effect control and ±100 the full control effect; nearly all actives have a fitted effect of over 55% in size
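WRN at 20 nM final was preincubated with compound for 15 min at room temperature; reaction started with 100 nM forked duplex oligonucleotide carrying fluorophore and quencher plus 2 mM ATP (final). Unwinding followed kinetically by red fluorescence (ex 525/em 598 nm).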
VDR inh: Inhibitors of the vitamin D receptor (VDR): qHTS; AID 504847, 2011; Potency, µM, without a hit: max response, negative = inhibition, hits mostly inhibitors; Vitamin D3 receptor (Homo sapiens), P11473; VDR-SRC2-3 peptide fluorescence polarization, 2 h; actives 0.93% (n = 400,000); further: potency means the concentration at half of the fitted maximal effect; on the % scale 0 is the no-effect control and ±100 the full control effect
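The screen uses fluorescence polarization to detect compounds that interfere with recruitment of the SRC2-3 coactivator peptide to VDR; plates are read after 2 h at room temperature.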
FEN1 inh: qHTS Assay for the Inhibitors of Human Flap endonuclease 1 (FEN1). Potency, µM (titrated, usually from 114 µM), for the others: top-dose activity change, negative = inhibition, actives largely listed as inhibitors. actives 0.35% (n = 390,000). P39748. Recombinant FEN1 flap cleavage, fluorescence, 15 min; further: potency means the concentration at half of the fitted maximal effect; on the % scale 0 is the no-effect control and ±100 the full control effect; nearly all actives have a fitted effect of over 65% in size
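Concentration–response screening of FEN1 (10 nM): 15 min compound preincubation at room temperature, reaction started with 50 nM substrate and read at 0 and 15 min. Corrected, normalized data were fitted by a four-parameter Hill equation.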
* marks the source's active call; other numbers are inactive results; ! = repeats disagree; [ ] = another dose, or the depositor's remark. Unless noted, the call rests on the fitted dose curve; in most records, active means well fitted curve in the direction sought with a large enough effect; inconclusive means small, poorly fitted or top-dose-only effect, or another doubt; inactive means no such curve, though single readings can be large; an effect the other way counts as inactive or inconclusive.

COc1ccc(NC(=S)Nc2cccc3cnccc23)cc1 was read as PI5P4K alpha inh 4, PLK1 PBD inh inconclusive, TCR act 2%[46.1 µM], WRN inhibitor -14%, VDR inh -16% and FEN1 inh -14%.
Screening C[C@H](NC(=O)C1CC(=O)N(c2ccc(F)cc2)C1)C(=O)N1CCCCC1 (some centres not stated) returned PI5P4K alpha inh -7, PLK1 PBD inh 24µM*, TCR act 0%, WRN inhibitor -8%, VDR inh -21% and FEN1 inh 19%.
Screening CCCc1cc2c(-c3ccccc3)cc(=O)oc2cc1OCc1ccc(C(=O)O)o1 returned PI5P4K alpha inh -23, PLK1 PBD inh 24µM*, TCR act 3%, WRN inhibitor -2%[11.6 µM], VDR inh -24% and FEN1 inh -18%.
CC(C)c1ccc(NC(=O)C2CCN(c3ncnc4c3nc3n4CCCCC3)CC2)cc1 was read as PI5P4K alpha inh 7, PLK1 PBD inh 30µM*, TCR act 4%, WRN inhibitor -2%, VDR inh -21% and FEN1 inh -1%.
For CC(C)(C)OC(=O)NC(Cc1ccccc1)C(=O)NC1COC2CC(n3cc(F)c(=O)[nH]c3=O)OC12 (configuration not stated) the results were VDR inh 6% and FEN1 inh 11%.
Cc1[nH]c2ccccc2c1/C=C/c1c(C)[nH]c2ccccc12 was read as FEN1 inh -4%.
`CCN(CC#CCC(O)(c1ccccc1)c1ccccc1)C(C)C` gave PI5P4K alpha inh 1, PLK1 PBD inh 27µM*, TCR act -1%[46.1 µM], WRN inhibitor -16%, VDR inh -27% and FEN1 inh 1%.
CC(=O)c1ccc(OCC(O)Cn2nnc3ccccc32)cc1 (configuration not stated) was read as PLK1 PBD inh -8%, TCR act 5%, WRN inhibitor -2%[57.1 µM], VDR inh 16% and FEN1 inh 0%.
For O=C(NCC1CCCO1)C1CCN(S(=O)(=O)N2CCCC2)CC1 (configuration not stated) the results were PLK1 PBD inh 0%, TCR act -21%, WRN inhibitor -3%, VDR inh -4% and FEN1 inh -5%.
`CSc1ccc(-c2ccco2)nn1` gave PI5P4K alpha inh -14, PLK1 PBD inh -9%, TCR act 7%, WRN inhibitor -3%, VDR inh -15% and FEN1 inh 4%.
For COc1cc(C(=O)NNC(=S)Nc2ccc(S(N)(=O)=O)cc2)cc(OC)c1OC the results were PI5P4K alpha inh 7, PLK1 PBD inh 6.7µM*, TCR act -13%, WRN inhibitor -18%[57.1 µM], VDR inh 4% and FEN1 inh 6%.
Screening CCOc1ccc(C(=O)c2cn(CC(=O)Nc3ccc4c(c3)OCO4)c3ccc(OC)cc3c2=O)cc1 returned VDR inh -10% and FEN1 inh 18%.
O=C(Nc1ccc(C(F)(F)F)cc1)c1ccccc1Br was read as PI5P4K alpha inh -26, PLK1 PBD inh 24µM*, TCR act 2%, WRN inhibitor 6%, VDR inh -1% and FEN1 inh -1%.
`Cc1nn(-c2ccccc2)c2nc(-c3ccncc3)cc(C(=O)NCc3ccco3)c12` gave PI5P4K alpha inh inconclusive, PLK1 PBD inh 30µM*, WRN inhibitor -32%, VDR inh -19% and FEN1 inh -21%.
Screening O=C(NC(=S)Nn1cnnc1)c1ccccc1Br returned PI5P4K alpha inh -14, PLK1 PBD inh 30µM*, TCR act 3%, WRN inhibitor -3%, VDR inh inconclusive and FEN1 inh 20%.
CCCCn1c(N)c(N(Cc2ccccc2OC)C(=O)CSCC(=O)Nc2cccc(C)c2)c(=O)[nH]c1=O was read as PI5P4K alpha inh inconclusive, PLK1 PBD inh 30µM*, TCR act -4%, WRN inhibitor -8%, VDR inh -19% and FEN1 inh -3%.
`CCOC(=O)Cc1nnc(NC(=O)C(CC)Sc2nc(C)cc(=O)[nH]2)s1` (configuration not stated) gave PI5P4K alpha inh -12, PLK1 PBD inh 21µM*, TCR act -2%[46.1 µM], WRN inhibitor -1%, VDR inh inconclusive and FEN1 inh -2%.
For CN(C(=O)CSc1cn(CC(=O)N2CCOCC2)c2ccccc12)c1ccccc1 the results were PI5P4K alpha inh -21, PLK1 PBD inh 12µM*, TCR act -3%, WRN inhibitor 0%, VDR inh inconclusive and FEN1 inh 13%.
For COc1ccc(CNCCS(=O)(=O)NN2CCOCC2)cc1 the results were PI5P4K alpha inh -63*, PLK1 PBD inh 9.5µM*, TCR act 1%[46.1 µM], WRN inhibitor 8%, VDR inh inconclusive and FEN1 inh -11%.
Screening O=C(c1ccc([N+](=O)[O-])cc1)N1CCN(C(=O)c2ccco2)CC1 returned PI5P4K alpha inh 2, PLK1 PBD inh -9%, TCR act -4%, WRN inhibitor 5%, VDR inh 11% and FEN1 inh 0%.

Screens from PubChem.
